In PubChem BioAssay (EPA / NIEHS) one finds outcome and AC50 data, which are given here for ten compounds.

Values joined by “and” are separate entries in the source; they are usually repeats but may differ in a detail not shown here. Equal entries are not always repeated. Records with an inconclusive call do not appear. Some structures have more than one record in an assay (separate samples or runs), and their calls can disagree. Active and inactive are the calls of the source. How the source made its calls, unless noted: active means hit-call score of the fitted dose curve at least 0.9, where 1 is the maximum; inactive means score below 0.9.

Experiment [1] concerns the target Nucleoli Translocation, AR (gene 367) (UniProt P10275). Nature of the experiment: UPITT_HCI_U2OS_AR_TIF2_Nucleoli_Antagonist: University of Pittsburgh U2OS Androgen Receptor-Transcriptional Intermediary Factor 2 (AR-TIF2) Antagonism High Content Imaging Assay for Nucleoli Translocation (AID 2283997; active means hit-call score of the fitted dose curve at least 0.9, where 1 is the maximum). In short, it runs like this:
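Measured quantity was AR-RFP fluorescence localized to nucleoli in engineered U2OS cells also bearing TIF2-GFP, acquired on automated high-content imagers. Primary testing used 20 uM compound; actives were confirmed in triplicate wells.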

Experiment [2] has as its target Ratio of Nucleoli Translocation and Cytoplasm, AR (gene 367) (UniProt P10275). The experiment in a line: UPITT_HCI_U2OS_AR_TIF2_Nucleoli_Cytoplasm_Ratio_Antagonist: University of Pittsburgh U2OS Androgen Receptor-Transcriptional Intermediary Factor 2 (AR-TIF2) Antagonism High Content Imaging Assay for Ratio of Nucleoli Translocation and Cytoplasm (AID 2283999; active means hit-call score of the fitted dose curve at least 0.9, where 1 is the maximum;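 further: antagonists lower the DHT-driven ratio of nucleolar to cytoplasmic red signal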). In short, it runs like this: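 U2OS cells expressing RFP-tagged human AR and GFP-tagged TIF2; compounds tested at 20 uM final (0.2% DMSO) in primary screen, 0.195–50 uM (0.5% DMSO) for concentration response. Readout: nucleolar-to-cytoplasmic red fluorescence ratio by high-content imaging, fitted relative to DHT.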

Experiment [3] can be described thus: CCTE_Simmons_MITO_basal_resp_rate: CCTE's HepG2 Seahorse XF Respirometric Screening Assay at Basal Respiratory State, Simmons Lab (AID 2284001). The note with it: actives raise or lower the signal. In short, it runs like this: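 HepG2 respirometry; 7-pt titration 125 nM–100 uM final; kinetic OCR at 6 min intervals for 72 min; n=3 biological, technical singles; DMSO baseline, gain or loss fit; fenpyroximate (decrease) and 2,4-DNP (increase) controls.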

Experiment [4] in a line: CCTE_Simmons_MITO_max_resp_rate: CCTE's HepG2 Seahorse XF Respirometric Screening Assay at Maximal Respiratory State [uncoupled], Simmons Lab (AID 2284002). Conditions: actives raise or lower the signal. Put shortly:
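Uncoupled (FCCP) respiration of HepG2 cells served as the endpoint, with measurements at 6-minute intervals across a 72-minute run and compounds dosed at 7 concentrations up to 100 uM final.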

A short description of experiment [5]: CCTE_Simmons_MITO_inhib_resp_rate: CCTE's HepG2 Seahorse XF Respirometric Screening Assay at Inhibited Respiratory State [full ETC block], Simmons Lab (AID 2284006). The note with it: actives raise or lower the signal. Put shortly:
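HepG2 cells on Seahorse XF96; oxygen consumption measured after test compound, then FCCP, then rotenone/antimycin A injections over 72 min. Test chemicals at 7 concentrations, 125 nM–100 uM final. OCR fitted bidirectionally versus DMSO.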

Experiment [6] is described as follows: CCTE_Simmons_MITO_viability: CellTiter-Glo Viability Assessment for CCTE's HepG2 Seahorse XF Respirometric Screening Assay [post-hoc], Simmons Lab (AID 2284007; active means hit-call score of the fitted dose curve at least 0.9, where 1 is the maximum;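 on AC50: cells exposed to chemical for 90 min before the ATP read; actives lower ATP signal relative to DMSO baseline meaning reduced viability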). In short, it runs like this:
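HepG2 cells from the Seahorse XF respirometry run were exposed 90 min to a 7-point series, 125 nM–100 uM final, DMSO vehicle; ATP content then read by luciferase luminescence. Three biological replicates, technical singles; loss of signal fitted versus DMSO.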

Experiment [7] is described as follows: CCTE_Shafer_MEA_acute_spike_number: CCTE's Neural Acute Assay for Total Number of Spikes, Shafer Lab (AID 2284008).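 On AC50: curve fitted for decrease in spike count so AC50 reflects inhibitors.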 Put shortly: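 Using an adaptive detector set to 8x rms noise, spikes were counted in 40-min windows before and after compound addition (0.03-40 uM) to rat cortical networks at 37 C; the well-level change from baseline was analysed relative to DMSO.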

Experiment [8] is described as follows: CCTE_Shafer_MEA_acute_firing_rate_mean: CCTE's Neural Acute Assay for Mean Firing Rate, Shafer Lab (AID 2284009).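 Further: analyzed for loss of signal so actives lower firing rate relative to DMSO.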 Put shortly:
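Percent change in well-mean firing rate was derived from extracellular spikes detected at 8x rms noise (300-5000 Hz band-pass) before and after a 40-min compound exposure. Cultures were primary rat cortical neurons, tested at 0.03-40 uM.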

Experiment [9] in a line: CCTE_Harrill_HTTr_Viability_MCF7: CCTE's 6-hour Cell Viability Assessment for the High-Throughput Transcriptomics (HTTr) Platform, in MCF-7 cells cultured in DMEM + 10% fetal bovine serum, Harrill Lab (AID 2284010). In short, it runs like this: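 Membrane integrity was scored by high-content imaging of propidium iodide dye exclusion after a 6 h exposure across an eight-point dilution series. Data were fitted bidirectionally relative to DMSO as negative control and baseline.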

Experiment [10] can be described thus: CCTE_Harrill_HTTr_Apoptosis_MCF7: CCTE's 6-hour Apoptosis Assessment for the High-Throughput Transcriptomics (HTTr) Platform, in MCF-7 cells cultured in DMEM + 10% fetal bovine serum, Harrill Lab (AID 2284011). In short, it runs like this: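 Apoptosis in MCF-7 cells grown in DMEM with 10% fetal bovine serum was scored after a six hour exposure by high content imaging of caspase-3/7 activation (CellEvent Caspase 3/7 Green), with DMSO serving as negative control and baseline.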

A short description of experiment [11]: CCTE_Harrill_HTTr_CellCount_MCF7: CCTE's Cell Proliferation Assessment for the High-Throughput Transcriptomics (HTTr) Platform, Harrill Lab (AID 2284012; active means hit-call score of the fitted dose curve at least 0.9, where 1 is the maximum;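 further: cells exposed to compound for six hours; intended direction is loss of nuclei count meaning fewer cells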). In short, it runs like this: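 MCF-7 cells were exposed for 6 h to an eight-point dilution series; Hoechst-labeled nuclei were counted by high content imaging. Curves were fitted bidirectionally against DMSO as negative control and baseline, with signal loss indicating reduced cell count.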

Experiment [12] is described as follows: CCTE_Shafer_MEA_acute_burst_number: CCTE's Neural Acute Assay for Single-Electrode Bursts, Shafer Lab (AID 2284013). Put shortly: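 Spontaneous network activity of primary rat cortical neurons was recorded extracellularly on microelectrode arrays at 37 C, with 40-min periods before and during exposure to 0.03-40 uM compound on DIV 13 or 15.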
Experiment [13] in a line: CCTE_Shafer_MEA_acute_burst_duration_mean: CCTE's Neural Acute Assay for Mean Burst Duration, Shafer Lab (AID 2284014).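 Further: hits are decreases in mean burst duration relative to DMSO controls.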 In short, it runs like this: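 Read-out is the per-well percent change in mean burst duration (first to last spike within a single-electrode burst) between 40-min recordings before and after compound. Cultures were primary rat cortical neurons on MEAs, dosed at 0.03-40 uM on DIV 13 or 15.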

The test system of a further experiment is DIO1 (gene 1733). The experiment in a line: CCTE_GLTED_hDIO1: CCTE's human Deiodinase 1 (DIO1) Inhibition Assay, Great Lakes Toxicology and Ecology Division (GLTED) Lab (AID 2283987; active means hit-call score of the fitted dose curve at least 0.9, where 1 is the maximum;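 further: isolated human DIO1 enzyme in a cell-free setup rather than cells; enzyme activity read as free iodide liberated from substrate via Sandell-Kolthoff colorimetry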). In short, it runs like this: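 Chemicals are tested on human DIO1 without cells for 3 h. Uninhibited enzyme frees iodide, which speeds cerium(IV) reduction by arsenic and is read by spectrophotometry.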

A short description of experiment [14]: CCTE_Harrill_HTTr_Apoptosis_DMEM_6hr: (Pilot) CCTE's 6-hour Apoptosis Assessment for the High-Throughput Transcriptomics (HTTr) Platform, in MCF-7 cells cultured in DMEM + 10% fetal bovine serum, Harrill Lab (AID 2283981). In short, it runs like this: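 Caspase-3/7 activation read by high content imaging with CellEvent Caspase 3/7 Green in MCF-7 cells (DMEM + 10% FBS), 6 h after dosing; eight-point dilution series. Bidirectional fitting relative to DMSO baseline.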

A short description of experiment [15]: CCTE_Harrill_HTTr_Apoptosis_DMEM_12hr: (Pilot) CCTE's 12-hour Apoptosis Assessment for the High-Throughput Transcriptomics (HTTr) Platform, in MCF-7 cells cultured in DMEM + 10% fetal bovine serum, Harrill Lab (AID 2283982). Put shortly: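 MCF-7 cells in DMEM + 10% FBS, exposed 12 h to an eight-point dilution series; caspase-3/7 activation imaged with CellEvent Green. Bidirectional fit versus DMSO.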

The nature of experiment [16]: CCTE_Harrill_HTTr_Apoptosis_DMEM_24hr: (Pilot) CCTE's 24-hour Apoptosis Assessment for the High-Throughput Transcriptomics (HTTr) Platform, in MCF-7 cells cultured in DMEM + 10% fetal bovine serum, Harrill Lab (AID 2283983). In short, it runs like this:
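MCF-7 cells in DMEM + 10% FBS, eight-point dilution series, 24 h exposure. Caspase-3/7 activation imaged by high-content imaging with CellEvent Caspase 3/7 Green. Bidirectional curve fitting against DMSO baseline.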

The nature of experiment [17]: CCTE_Harrill_HTTr_Apoptosis_PRF_DMEM_6hr: (Pilot) CCTE's 6-hour Apoptosis Assessment for the High-Throughput Transcriptomics (HTTr) Platform, in MCF-7 cells cultured phenol red-free DMEM + 10% charcoal-stripped fetal bovine serum, Harrill Lab (AID 2283984). Put shortly:
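MCF-7 cells in phenol red-free DMEM + 10% charcoal-stripped FBS, eight-point dilution series, 6 h exposure. Caspase-3/7 activation imaged by high-content imaging with CellEvent Caspase 3/7 Green; bidirectional fit versus DMSO baseline.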

A short description of experiment [18]: CCTE_Harrill_HTTr_Apoptosis_PRF_DMEM_12hr: (Pilot) CCTE's 12-hour Apoptosis Assessment for the High-Throughput Transcriptomics (HTTr) Platform, in MCF-7 cells cultured in phenol red-free DMEM + 10% charcoal-stripped fetal bovine serum, Harrill Lab (AID 2283985). In short, it runs like this: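 MCF-7 cells in phenol red-free DMEM with 10% charcoal-stripped FBS, eight-point dilution series, 12 h exposure. Caspase-3/7 activation imaged by high content imaging with CellEvent Green reagent; bidirectional fit vs DMSO.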

The nature of experiment [19]: CCTE_Harrill_HTTr_Apoptosis_PRF_DMEM_24hr: (Pilot) CCTE's 24-hour Apoptosis Assessment for the High-Throughput Transcriptomics (HTTr) Platform, in MCF-7 cells cultured in phenol red-free DMEM + 10% charcoal-stripped fetal bovine serum, Harrill Lab (AID 2283986). Put shortly: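 MCF-7 cells in phenol red-free DMEM with 10% charcoal-stripped FBS, exposed 24 h across an eight-point dilution series. Caspase-3/7 activation imaged with CellEvent Green by high content imaging; bidirectional fitting against DMSO.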

Chain of Nucleoli Translocation, AR (gene 367) (P10275 whole entry, looked up): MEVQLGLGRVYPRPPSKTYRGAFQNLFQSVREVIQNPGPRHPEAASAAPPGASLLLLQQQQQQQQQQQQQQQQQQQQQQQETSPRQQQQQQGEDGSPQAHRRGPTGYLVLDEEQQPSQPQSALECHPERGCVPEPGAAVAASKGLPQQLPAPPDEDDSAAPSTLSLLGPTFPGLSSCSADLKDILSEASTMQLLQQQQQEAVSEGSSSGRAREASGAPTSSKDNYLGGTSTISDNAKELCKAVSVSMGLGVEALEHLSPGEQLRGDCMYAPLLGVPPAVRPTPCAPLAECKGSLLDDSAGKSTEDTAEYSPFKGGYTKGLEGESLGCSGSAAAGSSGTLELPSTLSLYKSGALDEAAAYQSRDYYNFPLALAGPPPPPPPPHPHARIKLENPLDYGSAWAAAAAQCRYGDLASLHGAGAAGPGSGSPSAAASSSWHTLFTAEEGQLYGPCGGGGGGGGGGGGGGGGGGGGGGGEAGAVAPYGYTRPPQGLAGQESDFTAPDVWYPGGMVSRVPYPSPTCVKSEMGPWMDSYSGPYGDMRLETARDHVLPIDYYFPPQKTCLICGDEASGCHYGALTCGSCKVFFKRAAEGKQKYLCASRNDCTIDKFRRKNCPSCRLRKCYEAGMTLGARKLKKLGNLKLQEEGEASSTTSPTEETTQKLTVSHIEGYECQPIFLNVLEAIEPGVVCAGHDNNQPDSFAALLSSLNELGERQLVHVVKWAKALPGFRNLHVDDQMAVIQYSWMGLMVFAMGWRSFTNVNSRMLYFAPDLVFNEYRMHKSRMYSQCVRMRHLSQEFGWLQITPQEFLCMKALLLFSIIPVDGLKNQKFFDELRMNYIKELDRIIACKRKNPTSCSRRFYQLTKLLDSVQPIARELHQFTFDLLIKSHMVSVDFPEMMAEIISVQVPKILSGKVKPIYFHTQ
Chain of Ratio of Nucleoli Translocation and Cytoplasm, AR (gene 367) (P10275 whole entry, looked up): as above

What is called AC50 is the concentration at which the activity in the assay is half-maximal. Regarding `CO/C=C(/C(=O)OC)c1ccccc1Oc1cc(Oc2ccccc2C#N)ncn1`, the result in experiment [1], in experiment [2], in [6], in experiment [7], in experiment [8] and in experiment [9] was inactive. Besides, the outcome in experiment [10], in [11], in experiment [12] and in [13] was inactive. The AC50 is 9.66 µM (active) and 9.17 µM (active) in experiment [3]; 6.48 µM (active) and 5.12 µM (active) in experiment [4]; 17.9 µM (active) and 8.88 µM (active) in experiment [5].

Consider `CCCN(CCC)c1c([N+](=O)[O-])cc(S(N)(=O)=O)cc1[N+](=O)[O-]`, for which the AC50 is 166 µM (active) [middle of 7 runs] in the experiment with DIO1 (gene 1733); 30.7 µM (active) in experiment [3]; 34 µM (active) in experiment [4]; 4.91 µM (active) in [7]; 4.91 µM (active) in experiment [8]; 4.69 µM (active) in experiment [12]. Besides, the compound was classed as inactive in experiment [3], in experiment [4], in experiment [5], in [6], in [9] and in experiment [10]. Further, the outcome in experiment [11] and in experiment [13] was inactive.

`CCCCNC(=O)OCC#CI`: the AC50 in experiment [3] was 14.3 µM (active); in [4], 91.7 µM (active); in experiment [7], 10.2 µM (active); in experiment [8] it was 10.2 µM (active). Moreover, the result in [5], in [6], in experiment [9], in experiment [10], in experiment [11] and in [12] was inactive. The call in experiment [13] was inactive.

As for `OC(c1ccc(Cl)cc1)(c1cncnc1)c1ccccc1Cl` (stereo unspecified), the compound was classed as inactive in experiment [3], in [4], in [5], in experiment [6], in [9] and in experiment [10]. The outcome in experiment [11] was inactive. In addition, the AC50 is 0.792 µM (active) in experiment [7], 0.803 µM (active) in [8], 0.882 µM (active) in [12] and 5 µM (active) in experiment [13].

For `CCOC(=O)CC(SP(=S)(OC)OC)C(=O)OCC` (stereo unspecified), the AC50 in experiment [1] was 50 µM (active); in [2], 69.2 µM (active). Further, the outcome in [9], in experiment [10] and in experiment [11] was inactive.

As for `CCNc1nc(Cl)nc(NC(C)C)n1`, the result in [14], in experiment [15], in experiment [16], in experiment [17], in [18] and in experiment [19] was inactive. The call in experiment [7], in experiment [8], in experiment [9], in experiment [10], in experiment [11] and in experiment [12] was inactive. Besides, in [13], the result was inactive.

Turning to `N#Cc1cc(Br)c(O)c(Br)c1`, the compound was classed as inactive in experiment [1], in [4], in experiment [5], in [9], in experiment [10] and in [11]. Moreover, the AC50 is 9.69 µM (active) in [3] and 10.8 µM (active) in experiment [6].

In the case of `CCON=C(CC)C1=C(O)CC(c2c(C)cc(C)cc2C)CC1=O` (stereo unspecified), the outcome in experiment [1], in experiment [2], in experiment [9] and in experiment [10] was inactive.

Regarding `C=CC1(C)OC(=O)N(c2cc(Cl)cc(Cl)c2)C1=O` (stereo unspecified), the result in [14], in experiment [15], in [16], in [17], in [18] and in [19] was inactive. Also, the result in [9], in [10] and in experiment [11] was inactive.

In the case of `N#CC(CCc1ccc(Cl)cc1)(Cn1cncn1)c1ccccc1` (stereo unspecified), the result in experiment [1], in [2], in experiment [3], in experiment [4], in [5] and in [6] was inactive. The call in experiment [7], in experiment [8], in [9], in experiment [10], in experiment [11] and in experiment [12] was inactive. Besides, the compound was classed as inactive in experiment [13].
